Test results taken from PubChem BioAssay (EPA / NIEHS).
Several values for one entry are separate records, joined by “and”; a condition that tells them apart may be missing. Equal entries are not always repeated. Results filed as inconclusive are left out. Where a structure was tested more than once in an assay, its records may differ in their call. Activity calls are given as the source filed them. Rule for the calls: active = hit-call score of the fitted dose curve at least 0.9, where 1 is the maximum; inconclusive = response in the unintended direction; inactive = score below 0.9.

Assays:
[1] = molecular target: human Adrenergic, Alpha 2A Receptor (Adra2A), ADRA2A (gene 150) (UniProt P08913); assay: NVS_GPCR_hAdra2A: NovaScreen (NVS) G Protein-Coupled Receptor Assay for human Adrenergic, Alpha 2A Receptor (Adra2A) (AID 2283257)
Method in brief: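 Displacement of a specific radioligand from HT29 membrane protein was counted by filter scintillation after 1 h. Compounds were screened in duplicate at 25 uM, and actives were retested in concentration series. Fitting was positive-direction against DMSO.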

[2] = NVS_GPCR_bNPY_NonSelective: NovaScreen (NVS) G Protein-Coupled Receptor Assay for bovine Neuropeptide Y (NPY) Receptor, Non-selective Binding (AID 2283245)
Method in brief: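 Displacement of radioligand from bovine hippocampal membrane receptors, read by filtration and scintillation counting after 1 hour. Concentration-response to a top of 50 uM followed a 25 uM duplicate primary screen. Loss of signal versus DMSO.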

[3] = molecular target: guinea pig Leukotriene D4 Receptor (LTD4), CYSLTR1 (gene 100135514) (UniProt Q2NNR5); assay: NVS_GPCR_gLTD4: NovaScreen (NVS) G Protein-Coupled Receptor Assay for guinea pig Leukotriene D4 Receptor (LTD4) (AID 2283248)
guinea pig Leukotriene D4 Receptor (LTD4), CYSLTR1 (gene 100135514), sequence (Q2NNR5 whole entry, looked up): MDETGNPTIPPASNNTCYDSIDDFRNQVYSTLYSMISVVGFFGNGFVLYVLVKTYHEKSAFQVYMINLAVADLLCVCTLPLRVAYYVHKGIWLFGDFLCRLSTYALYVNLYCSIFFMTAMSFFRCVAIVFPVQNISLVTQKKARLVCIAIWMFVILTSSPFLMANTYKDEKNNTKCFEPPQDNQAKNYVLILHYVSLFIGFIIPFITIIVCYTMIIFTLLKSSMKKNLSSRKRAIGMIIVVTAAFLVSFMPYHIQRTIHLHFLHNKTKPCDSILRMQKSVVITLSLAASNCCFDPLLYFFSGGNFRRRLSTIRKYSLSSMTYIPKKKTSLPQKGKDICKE
Method in brief: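 Guinea pig lung membrane preparation; bound radioligand measured by filter scintillation after 1 h, loss of signal versus DMSO marking displacement. Compounds tested at 25 uM in duplicate, hits retested to max 50 uM.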

[4] = molecular target: human Serotonin, 5-Hydroxytryptamine Receptor 7 (5HT7), HTR7 (gene 3363) (UniProt P34969); assay: NVS_GPCR_h5HT7: NovaScreen (NVS) G Protein-Coupled Receptor Assay for human Serotonin, 5-Hydroxytryptamine Receptor 7 (5HT7) (AID 2283255);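 note: hits reduce specific radioligand binding relative to DMSO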
human Serotonin, 5-Hydroxytryptamine Receptor 7 (5HT7), HTR7 (gene 3363), sequence (P34969 whole entry, looked up): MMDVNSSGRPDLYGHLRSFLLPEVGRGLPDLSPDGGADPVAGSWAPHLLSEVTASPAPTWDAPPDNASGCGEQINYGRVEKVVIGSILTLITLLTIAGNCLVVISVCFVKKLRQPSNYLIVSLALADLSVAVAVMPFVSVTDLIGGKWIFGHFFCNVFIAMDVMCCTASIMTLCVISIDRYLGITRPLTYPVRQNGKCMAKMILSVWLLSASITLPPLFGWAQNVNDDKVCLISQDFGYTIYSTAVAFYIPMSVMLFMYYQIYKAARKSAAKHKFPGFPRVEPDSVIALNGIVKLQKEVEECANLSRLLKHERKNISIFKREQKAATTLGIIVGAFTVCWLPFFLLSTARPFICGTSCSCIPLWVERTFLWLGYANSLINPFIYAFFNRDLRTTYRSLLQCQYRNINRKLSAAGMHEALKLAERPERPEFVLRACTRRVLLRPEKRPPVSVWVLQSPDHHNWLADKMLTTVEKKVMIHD
Method in brief: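 Filter-bound radioactivity counted after 1 h, with loss of specific radioligand binding fitted against DMSO. Membrane protein came from CHO cells expressing human 5HT7. Chemicals were tested first at 25 uM in duplicate, then in concentration series if active.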

[5] = molecular target: human Adrenergic, Beta 1 Receptor (Adrb1), ADRB1 (gene 153) (UniProt P08588); assay: NVS_GPCR_hAdrb1: NovaScreen (NVS) G Protein-Coupled Receptor Assay for human Adrenergic, Beta 1 Receptor (Adrb1) (AID 2283258)
human Adrenergic, Beta 1 Receptor (Adrb1), ADRB1 (gene 153), sequence (P08588 whole entry, looked up): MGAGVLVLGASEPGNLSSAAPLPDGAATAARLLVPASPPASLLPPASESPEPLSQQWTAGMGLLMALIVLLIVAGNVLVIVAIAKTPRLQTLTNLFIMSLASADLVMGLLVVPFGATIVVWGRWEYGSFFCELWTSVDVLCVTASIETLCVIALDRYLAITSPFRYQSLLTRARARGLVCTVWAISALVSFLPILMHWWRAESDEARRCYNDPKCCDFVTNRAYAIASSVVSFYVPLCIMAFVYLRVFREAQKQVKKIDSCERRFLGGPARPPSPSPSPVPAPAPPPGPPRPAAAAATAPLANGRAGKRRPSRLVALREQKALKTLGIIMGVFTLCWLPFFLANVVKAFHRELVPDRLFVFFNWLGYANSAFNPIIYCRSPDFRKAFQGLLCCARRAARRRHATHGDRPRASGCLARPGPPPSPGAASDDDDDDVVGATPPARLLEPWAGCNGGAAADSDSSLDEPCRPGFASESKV
Method in brief: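 Membranes/protein extracted from human neuroepithelioma cells, radioligand competition binding read by filtration and scintillation 2 h post-dose. Single 25 uM duplicate screen, then concentration-response follow-up; DMSO as negative control.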

[6] = molecular target: human Adrenergic, Alpha 2c Receptor (Adra2C), ADRA2C (gene 152) (UniProt P18825); assay: NVS_GPCR_hAdra2C: NovaScreen (NVS) G Protein-Coupled Receptor Assay for human Adrenergic, Alpha 2c Receptor (Adra2C) (AID 2283259)
human Adrenergic, Alpha 2c Receptor (Adra2C), ADRA2C (gene 152), sequence (P18825 whole entry, looked up): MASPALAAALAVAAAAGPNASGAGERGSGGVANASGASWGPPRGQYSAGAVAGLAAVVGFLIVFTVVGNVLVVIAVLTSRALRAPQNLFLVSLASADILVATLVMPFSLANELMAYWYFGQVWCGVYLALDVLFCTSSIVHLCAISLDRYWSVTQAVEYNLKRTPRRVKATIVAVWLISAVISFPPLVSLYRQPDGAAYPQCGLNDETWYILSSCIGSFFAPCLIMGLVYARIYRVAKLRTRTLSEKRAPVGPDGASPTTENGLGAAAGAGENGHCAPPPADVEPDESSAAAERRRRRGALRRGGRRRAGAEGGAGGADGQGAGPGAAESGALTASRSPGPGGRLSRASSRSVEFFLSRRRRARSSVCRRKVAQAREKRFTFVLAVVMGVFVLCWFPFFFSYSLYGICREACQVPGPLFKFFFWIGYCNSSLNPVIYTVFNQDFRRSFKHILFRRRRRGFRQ
Method in brief: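 Screened first in duplicate at 25 uM, with actives then run as concentration series. Membranes from Sf9 cells were exposed for 1 h, and displacement of radioligand was counted after filtration, using DMSO as baseline.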

[7] = molecular target: Type-1 angiotensin II receptor (Homo sapiens) (UniProt P30556); assay: NVS_GPCR_hAT1: NovaScreen (NVS) G Protein-Coupled Receptor Assay for human Angiotensin II receptor type 1 (AT1) (AID 2283263)
Type-1 angiotensin II receptor (Homo sapiens), sequence (P30556 whole entry, looked up): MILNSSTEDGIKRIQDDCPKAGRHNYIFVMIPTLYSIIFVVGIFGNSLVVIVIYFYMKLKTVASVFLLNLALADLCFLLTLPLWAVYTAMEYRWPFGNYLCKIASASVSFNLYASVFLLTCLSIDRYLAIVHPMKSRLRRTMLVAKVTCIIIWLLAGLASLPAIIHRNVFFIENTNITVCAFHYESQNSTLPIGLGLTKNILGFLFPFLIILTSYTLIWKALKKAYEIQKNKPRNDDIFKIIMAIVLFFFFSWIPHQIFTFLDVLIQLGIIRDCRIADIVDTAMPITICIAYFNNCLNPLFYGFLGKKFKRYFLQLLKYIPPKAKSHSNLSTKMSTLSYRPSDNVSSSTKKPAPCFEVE
Method in brief: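 Hits from a 25 uM duplicate screen (threshold e.g. 30% inhibition) were run in concentration-response with 50 uM top concentration. Displacement of specific radioligand from KAN-TS membrane preparations measured after 3 h by filter scintillation, DMSO as baseline.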

[8] = tested on: rat Monoamine Oxidase, MAO-A, Central (MAOAC), gene 29253; assay: NVS_ENZ_rMAOAC: NovaScreen (NVS) Enzymatic Assay for rat Monoamine Oxidase, MAO-A, Central (MAOAC) (AID 2283243);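 note: potency refers to inhibition seen as signal drop below DMSO baseline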
Method in brief: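 Single-concentration duplicate testing at 25 uM, then concentration-response for actives, in a lysate-based radiodetection MAO-A activity assay from rat brain. Enzyme activity measured 1.5 hours post-dosing; DMSO served as negative control and baseline.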

[9] = tested on: guinea pig Leukotriene B4 Receptor (LTB4), gene 100379538; assay: NVS_GPCR_gLTB4: NovaScreen (NVS) G Protein-Coupled Receptor Assay for guinea pig Leukotriene B4 Receptor (LTB4) (AID 2283247)
Method in brief: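 Membranes from guinea pig spleen incubated 2 h with radioligand and compound; bound counts measured by filtration and scintillation. Screened first at 25 uM in duplicate, then actives titrated to a 50 uM top concentration relative to DMSO.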

[10] = molecular target: human Adenosine A2a Receptor (AdoRA2a), ADORA2A (gene 135) (UniProt P29274); assay: NVS_GPCR_hAdoRA2a: NovaScreen (NVS) G Protein-Coupled Receptor Assay for human Adenosine A2a Receptor (AdoRA2a) (AID 2283256)
human Adenosine A2a Receptor (AdoRA2a), ADORA2A (gene 135), sequence (P29274 whole entry, looked up): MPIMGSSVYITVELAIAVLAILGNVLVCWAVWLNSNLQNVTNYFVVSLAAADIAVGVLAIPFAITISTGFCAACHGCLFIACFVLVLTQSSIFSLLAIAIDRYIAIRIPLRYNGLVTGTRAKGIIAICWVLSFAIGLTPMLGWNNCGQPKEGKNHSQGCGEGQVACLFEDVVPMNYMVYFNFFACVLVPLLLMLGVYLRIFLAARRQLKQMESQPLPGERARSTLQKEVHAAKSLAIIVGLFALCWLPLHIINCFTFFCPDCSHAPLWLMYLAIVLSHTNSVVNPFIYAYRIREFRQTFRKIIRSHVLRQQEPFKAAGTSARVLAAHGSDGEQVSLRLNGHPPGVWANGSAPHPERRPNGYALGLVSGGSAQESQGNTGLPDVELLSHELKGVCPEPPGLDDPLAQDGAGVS
Method in brief: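 Compounds screened in duplicate at 25 uM, with actives followed up in concentration series, for displacement of a radioligand from HEK293-derived receptor protein. Bound counts read by filter scintillation at 1.5 hours, DMSO as baseline.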

[11] = molecular target: rat Monoamine Oxidase, MAO-B, Peripheral (MAOBP), Maob (gene 25750) (UniProt P19643); assay: NVS_ENZ_rMAOBP: NovaScreen (NVS) Enzymatic Assay for rat Monoamine Oxidase, MAO-B, Peripheral (MAOBP) (AID 2283242)
rat Monoamine Oxidase, MAO-B, Peripheral (MAOBP), Maob (gene 25750), sequence (P19643 whole entry, looked up): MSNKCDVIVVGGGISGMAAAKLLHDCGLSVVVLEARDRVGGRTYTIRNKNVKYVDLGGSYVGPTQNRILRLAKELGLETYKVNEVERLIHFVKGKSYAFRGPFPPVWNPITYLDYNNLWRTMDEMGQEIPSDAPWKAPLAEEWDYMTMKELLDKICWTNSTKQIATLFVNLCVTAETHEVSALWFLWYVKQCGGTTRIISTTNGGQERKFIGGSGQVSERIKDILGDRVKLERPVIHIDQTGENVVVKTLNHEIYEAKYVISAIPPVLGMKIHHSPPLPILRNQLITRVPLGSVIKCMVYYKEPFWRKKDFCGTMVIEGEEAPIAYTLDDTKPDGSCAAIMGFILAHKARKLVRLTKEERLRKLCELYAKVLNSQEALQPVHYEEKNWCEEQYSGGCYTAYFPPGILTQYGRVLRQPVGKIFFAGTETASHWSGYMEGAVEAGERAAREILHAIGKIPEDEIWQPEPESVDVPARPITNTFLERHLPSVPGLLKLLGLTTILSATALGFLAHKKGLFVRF

[12] = molecular target: human Endothelin Receptor Type A (ETA), EDNRA (gene 1909) (UniProt P25101); assay: NVS_GPCR_hETA: NovaScreen (NVS) G Protein-Coupled Receptor Assay for human Endothelin Receptor Type A (ETA) (AID 2283265)
Method in brief: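 Binding of radioligand to membrane protein extracted from SH-SY5Y cells was read by filtration and scintillation after 3 h. Compounds were screened at 25 uM in duplicate, with hits followed up in singleton concentration series to 50 uM.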

[13] = molecular target: human Dopamine Receptor D2 (DRD2), DRD2 (gene 1813) (UniProt P14416); assay: NVS_GPCR_hDRD2s: NovaScreen (NVS) G Protein-Coupled Receptor Assay for human Dopamine Receptor D2 (DRD2) (AID 2283266)
human Dopamine Receptor D2 (DRD2), DRD2 (gene 1813), sequence (P14416 whole entry, looked up): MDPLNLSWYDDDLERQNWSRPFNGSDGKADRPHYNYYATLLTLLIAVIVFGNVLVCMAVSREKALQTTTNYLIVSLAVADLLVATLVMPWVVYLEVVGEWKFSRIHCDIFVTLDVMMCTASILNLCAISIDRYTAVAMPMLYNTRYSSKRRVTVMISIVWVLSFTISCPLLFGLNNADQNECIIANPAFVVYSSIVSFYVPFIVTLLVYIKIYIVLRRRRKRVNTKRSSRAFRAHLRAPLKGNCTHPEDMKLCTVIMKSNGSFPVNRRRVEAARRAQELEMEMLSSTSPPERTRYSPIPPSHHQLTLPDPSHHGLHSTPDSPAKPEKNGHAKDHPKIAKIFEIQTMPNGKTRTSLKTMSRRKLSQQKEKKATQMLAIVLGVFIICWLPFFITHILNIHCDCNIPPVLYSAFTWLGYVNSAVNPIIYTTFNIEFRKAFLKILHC
Method in brief: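 Test compound (25 uM, duplicate in the primary screen; concentration series at follow-up) competed with radioligand for human DRD2 in CHO-derived membrane protein. Filter-based scintillation counting was done 1.5 hours after dosing, with loss of signal analysed against DMSO.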

[14] = molecular target: Beta-2 adrenergic receptor (Homo sapiens) (UniProt P07550); assay: NVS_GPCR_hAdrb2: NovaScreen (NVS) G Protein-Coupled Receptor Assay for human Adrenergic, Beta 2 Receptor (Adrb2) (AID 2283261)
Method in brief: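 Compounds screened in duplicate at 25 uM, then actives in concentration series. Human beta-2 receptor from CHO material, cell-free; radioligand displacement after 1 h measured by filtration and scintillation against DMSO baseline.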

[15] = tested on: guinea pig Muscarinic, Peripheral (Mperiperal) Receptor, Non-selective Binding, gene 100379235; assay: NVS_GPCR_gMPeripheral_NonSelective: NovaScreen (NVS) G Protein-Coupled Receptor Assay for guinea pig Muscarinic, Peripheral (Mperiperal) Receptor, Non-selective Binding (AID 2283250)
Method in brief: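 Screened in duplicate at 25 uM, hits retested in concentration series to 50 uM max, using bladder membrane radioligand displacement from guinea pig. Filtration and scintillation counting 1 h post-dose, fitted relative to DMSO.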

[16] = molecular target: human Dopamine Receptor D4.4 (DRD4.4), DRD4 (gene 1815) (UniProt P21917); assay: NVS_GPCR_hDRD4.4: NovaScreen (NVS) G Protein-Coupled Receptor Assay for human Dopamine Receptor D4.4 (DRD4.4) (AID 2283264)
human Dopamine Receptor D4.4 (DRD4.4), DRD4 (gene 1815), sequence (P21917 whole entry, looked up): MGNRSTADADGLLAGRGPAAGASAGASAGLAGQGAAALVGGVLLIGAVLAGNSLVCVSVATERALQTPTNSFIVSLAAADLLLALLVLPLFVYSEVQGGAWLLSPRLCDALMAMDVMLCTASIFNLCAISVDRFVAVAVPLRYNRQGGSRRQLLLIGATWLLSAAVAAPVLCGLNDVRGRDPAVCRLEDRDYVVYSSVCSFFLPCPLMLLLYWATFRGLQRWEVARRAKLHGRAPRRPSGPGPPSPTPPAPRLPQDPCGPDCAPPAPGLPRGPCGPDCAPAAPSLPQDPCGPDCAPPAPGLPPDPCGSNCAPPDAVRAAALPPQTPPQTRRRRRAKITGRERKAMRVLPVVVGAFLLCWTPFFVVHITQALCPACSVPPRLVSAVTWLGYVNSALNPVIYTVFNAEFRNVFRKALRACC
Method in brief: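 Filter-binding assay with a tritiated or iodinated ligand, cell-free receptor prepared from CHO, 1 hour. Loss of bound radioactivity versus DMSO; single 25 uM duplicate screen, then concentration-response for actives.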

[17] = molecular target: guinea pig Opioid, Kappa 1 Receptor (OpiateK), OPRK1 (gene 100135587) (UniProt P41144); assay: NVS_GPCR_gOpiateK: NovaScreen (NVS) G Protein-Coupled Receptor Assay for guinea pig Opioid, Kappa 1 Receptor (OpiateK) (AID 2283252);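 note: radioligand displacement from kappa opioid receptor in guinea pig cerebellar membranes; active means reduced radioligand binding relative to DMSO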
Method in brief: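 Radioligand competition binding using guinea pig cerebellum membrane fraction; 2 h exposure; filter radiodetection. Single concentration 25 uM (duplicate), follow-up concentration-response for actives.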

[18] = molecular target: human Serotonin, 5-Hydroxytryptamine Receptor 6 (5HT6), HTR6 (gene 3362) (UniProt P50406); assay: NVS_GPCR_h5HT6: NovaScreen (NVS) G Protein-Coupled Receptor Assay for human Serotonin, 5-Hydroxytryptamine Receptor 6 (5HT6) (AID 2283253)
human Serotonin, 5-Hydroxytryptamine Receptor 6 (5HT6), HTR6 (gene 3362), sequence (P50406 whole entry, looked up): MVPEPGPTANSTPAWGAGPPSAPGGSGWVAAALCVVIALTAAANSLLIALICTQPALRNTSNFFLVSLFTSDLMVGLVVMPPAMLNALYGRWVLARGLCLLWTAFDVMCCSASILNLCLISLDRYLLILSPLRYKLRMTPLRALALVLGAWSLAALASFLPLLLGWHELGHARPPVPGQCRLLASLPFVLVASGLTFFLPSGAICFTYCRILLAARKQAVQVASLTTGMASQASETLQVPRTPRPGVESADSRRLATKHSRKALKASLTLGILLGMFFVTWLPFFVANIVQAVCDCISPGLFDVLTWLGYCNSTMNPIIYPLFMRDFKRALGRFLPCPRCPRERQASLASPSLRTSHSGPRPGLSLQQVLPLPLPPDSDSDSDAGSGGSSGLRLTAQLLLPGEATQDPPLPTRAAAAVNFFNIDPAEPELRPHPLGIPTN
Method in brief: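 Filter scintillation counting of radioligand displacement from HEK293-expressed 5HT6, 1 hour post-dose, with loss of signal relative to DMSO. Single 25 uM duplicates first, with concentration series for confirmation.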

[19] = molecular target: human Adenosine A1 Receptor (AdoRA1), ADORA1 (gene 134) (UniProt P30542); assay: NVS_GPCR_hAdoRA1: NovaScreen (NVS) G Protein-Coupled Receptor Assay for human Adenosine A1 Receptor (AdoRA1) (AID 2283254)
human Adenosine A1 Receptor (AdoRA1), ADORA1 (gene 134), sequence (P30542 whole entry, looked up): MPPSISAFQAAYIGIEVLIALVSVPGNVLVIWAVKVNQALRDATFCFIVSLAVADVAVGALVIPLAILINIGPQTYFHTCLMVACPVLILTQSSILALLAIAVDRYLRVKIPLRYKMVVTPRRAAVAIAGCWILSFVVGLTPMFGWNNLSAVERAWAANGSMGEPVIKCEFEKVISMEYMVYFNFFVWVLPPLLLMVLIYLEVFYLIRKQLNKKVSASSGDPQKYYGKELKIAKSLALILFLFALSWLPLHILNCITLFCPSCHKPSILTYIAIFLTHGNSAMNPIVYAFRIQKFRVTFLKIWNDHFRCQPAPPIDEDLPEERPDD
Method in brief: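 Hum. cortical membranes + radioligand, cmpd 1 h; filtration, scintillation count. Readout = decrease vs DMSO. Primary 25 uM dup; hits → conc. series.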

In the case of CCCN(CCC)c1c([N+](=O)[O-])cc(C(F)(F)F)cc1[N+](=O)[O-], the outcome [1] is reported as “inactive”.

With CC[C@H](C)[C@H]1O[C@]2(C=C[C@@H]1C)C[C@@H]1C[C@@H](C/C=C(\C)[C@@H](O[C@H]3C[C@H](OC)[C@@H](O[C@H]4C[C@H](OC)[C@@H](O)[C@H](C)O4)[C@H](C)O3)[C@@H](C)/C=C/C=C3\CO[C@@H]4[C@H](O)C(C)=C[C@@H](C(=O)O1)[C@]34O)O2 (tested in a mixture with another compound) the outcome [2] was “inactive”, the AC50 [3] was 25 µM (active) and the AC50 [4] was 6.77 µM (active). The AC50 [5] was 6.87 µM (active), the AC50 [6] was 6.06 µM (active) and the AC50 [7] was 8.16 µM (active).

For C#CCN1C(=O)COc2cc(F)c(N3C(=O)C4=C(CCCC4)C3=O)cc21, the AC50 [8] was 6.93 µM (active).

With O=C(Nc1ccccc1)Nc1cnns1 the AC50 [8] was 5.16 µM (active), the AC50 [9] was 25 µM (active) and the outcome [4] was “inactive”. The outcome [10] was “inactive” and the AC50 [6] was 4.96 µM (active).

In the case of Oc1cc(Cl)ccc1Oc1ccc(Cl)cc1Cl, the outcome [11] is reported as “inactive”, the AC50 [8] is reported as 38.9 µM (active) and the outcome [4] is reported as “inactive”. The AC50 [5] was 37.5 µM (active), the AC50 [6] was 6.8 µM (active) and the outcome [12] was “inactive”. For the same molecule, the outcome [13] was “inactive”.

For COc1nn(CSP(=S)(OC)OC)c(=O)s1, the AC50 [14] was 6.74 µM (active).

For CC1(C)C(C=C(Cl)Cl)C1C(=O)OC(C#N)c1ccc(F)c(Oc2ccccc2)c1 (stereo unspecified), the outcome [4] was “inactive”.

In the case of CCOc1nc(NC)nc(NC(=O)NS(=O)(=O)c2ccccc2C(=O)OC)n1, the outcome [1] is reported as “inactive”.

In the case of O=C(O)C(F)(F)C(F)(F)C(F)(F)C(F)(F)C(F)(F)C(F)(F)C(F)(F)F, the AC50 [9] is reported as 18.5 µM (active), the outcome [3] is reported as “inactive” and the outcome [15] is reported as “inactive”. For the same molecule, the AC50 [10] was 11 µM (active), the outcome [6] was “inactive” and the outcome [7] was “inactive”. The outcome [13] was “inactive”.

For CNC(=O)Oc1cccc(N=CN(C)C)c1, the outcome [8] was “inactive” and the outcome [16] was “inactive”.

With CCOCN(C(=O)CCl)c1c(C)cccc1CC the outcome [17] was “inactive”, the outcome [18] was “inactive” and the outcome [7] was “inactive”.

With COC(=O)c1ccccc1CS(=O)(=O)NC(=O)Nc1nc(OC)cc(OC)n1 the AC50 [8] was 25 µM (active).

For Oc1ccc(Cl)cc1Cc1ccccc1, the AC50 [11] was 13.6 µM (active), the AC50 [8] was 17.3 µM (active) and 25.2 µM (active) and the outcome [8] was “inactive”. For the same molecule, the AC50 [3] was 6.93 µM (active), the outcome [3] was “inactive” and the AC50 [19] was 16.1 µM (active) [middle of 6 runs]. For the same molecule, the AC50 [4] was 20.8 µM (active) [middle of 5 runs], the AC50 [10] was 25.2 µM (active) and 15.1 µM (active) and the AC50 [5] was 33.3 µM (active) [middle of 5 runs]. The AC50 [6] was 25.2 µM (active) [middle of 6 runs], the outcome [7] was “inactive” and the AC50 [16] was 25.2 µM (active). For the same molecule, the AC50 [13] was 33.5 µM (active) [middle of 6 runs].

In the case of N#Cc1c(Cl)c(Cl)c(Cl)c(C#N)c1Cl, the outcome [18] is reported as “inactive” and the outcome [7] is reported as “inactive”.
